Source: PubChem BioAssay (NCI)
About 83,000 compounds went through this panel and 20% of them were active in at least one assay; those are over-represented in the sample as a whole.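 For each line, cells grew in 96-well plates with the test compound present at a single concentration for 48 hours.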 Activity calls are given as the source filed them. How the source made its calls: active means growth percent below 10; inactive means the rest.

Legend:
Assay in all cases: NCI-60 one-dose screen, 48 h (100 = growth as untreated, 0 = no growth, -100 = all killed)
Conditions in all cases: 10 µM unless noted
NCI-H23 lung = tested on: NCI-H23 lung
NCI-H226 lung = tested on: NCI-H226 lung
NCI-H322M lung = tested on: NCI-H322M lung
HOP-62 NSCLC = tested on: HOP-62 NSCLC
NCI-H460 lung = tested on: NCI-H460 lung
HOP-92 NSCLC = tested on: HOP-92 NSCLC
NCI-H522 lung = tested on: NCI-H522 lung
A549/ATCC NSCLC = tested on: A549/ATCC NSCLC
786-0 renal = tested on: 786-0 renal
COLO 205 colon = tested on: COLO 205 colon

Measured: growth

CCc1ccccc1-c1nc(CN[C@@H]2C[C@@H]3C[C@H]([C@H]2C)C3(C)C)c(C)o1
active: NCI-H23 lung -78.7% | NCI-H226 lung -68.7% | NCI-H322M lung -92.5% | HOP-62 NSCLC -78.9% | NCI-H460 lung -54.5% | HOP-92 NSCLC -81.5% | NCI-H522 lung -85.9% | A549/ATCC NSCLC -49.7% | 786-0 renal -82.1% | COLO 205 colon -74.8%

O=C(N/N=C/c1c[nH]c2ccccc12)Nc1ccccc1Cl
inactive: NCI-H226 lung 19.8% | NCI-H322M lung 41.7% | HOP-62 NSCLC 18.4% | A549/ATCC NSCLC 15.2%
active: NCI-H23 lung 1.51% | NCI-H460 lung 1.98% | HOP-92 NSCLC 3.23% | NCI-H522 lung -41.8% | 786-0 renal -41.4% | COLO 205 colon -39.7%

ClC(Cn1ncc2c(Nc3cccc(Br)c3)nc(SCCN3CCOCC3)nc21)c1ccc(Br)cc1 (stereo not given)
active: NCI-H23 lung -20.2% | HOP-62 NSCLC -12.9% | HOP-92 NSCLC -18.9% | 786-0 renal -66.5% | COLO 205 colon -79.2%
inactive: NCI-H226 lung 32.2% | NCI-H322M lung 47.5% | NCI-H460 lung 27.6% | NCI-H522 lung 13.9% | A549/ATCC NSCLC 15.7%

O=C(c1ccc(O)cc1)C1[C@H](c2ccc(Cl)cc2)[C@@H](c2ccccc2)NC12C(=O)Nc1ccc(Br)cc12 (stereo not given in full)
active: NCI-H23 lung -58.7% | NCI-H226 lung -54.7% | NCI-H322M lung -4.19% | HOP-62 NSCLC -28.9% | NCI-H460 lung -45.9% | HOP-92 NSCLC -32.2% | NCI-H522 lung -20.8% | A549/ATCC NSCLC 5.99% | 786-0 renal -52.1% | COLO 205 colon -86.3%

Cc1ccc2c(c1)/C(=C/C(=O)c1cc3ccccc3oc1=O)C(=O)N2
inactive: NCI-H23 lung 71.6% | NCI-H226 lung 51.8% | NCI-H322M lung 101% | HOP-62 NSCLC 89.4% | NCI-H460 lung 97% | A549/ATCC NSCLC 89.5% | 786-0 renal 74.7% | COLO 205 colon 30.4%
active: HOP-92 NSCLC -4.43% | NCI-H522 lung -94.4%

NNc1ncnc2sc3c(c12)CCN(Cc1ccccc1)C3
inactive: NCI-H23 lung 73.2% | NCI-H226 lung 38.9% | NCI-H322M lung 40.9% | HOP-62 NSCLC 58% | NCI-H460 lung 37.3% | HOP-92 NSCLC 77.7% | A549/ATCC NSCLC 75.1% | 786-0 renal 59.1% | COLO 205 colon 16.6%
active: NCI-H522 lung 2.62%

Cn1cc(-c2cc(N)n3nc(-c4c[nH]c5ccccc45)cc3n2)c2cc(F)ccc21
active: HOP-62 NSCLC -22.1% | NCI-H460 lung -23.9% | NCI-H522 lung -61.8% | 786-0 renal -2.12% | COLO 205 colon -47.4%
inactive: NCI-H23 lung 44.7% | NCI-H226 lung 91.4% | NCI-H322M lung 65.1% | HOP-92 NSCLC 31.3% | A549/ATCC NSCLC 13.7%

Oc1ccc(Cl)c(Nc2ncnc3c2cnn3CC(Cl)c2ccc(Br)cc2)c1 (stereo not given)
active: HOP-92 NSCLC 8.3%
inactive: NCI-H23 lung 65.8% | NCI-H226 lung 84% | NCI-H322M lung 67% | HOP-62 NSCLC 58.1% | NCI-H460 lung 67.1% | NCI-H522 lung 52.6% | A549/ATCC NSCLC 53.9% | 786-0 renal 63.9% | COLO 205 colon 90.9%

CN(C)c1nc(NCCNS(=O)(=O)c2ccc(C(=O)/C=C/c3ccccc3)cc2)nc(N2CCOCC2)n1
inactive: NCI-H23 lung 93.2% | NCI-H226 lung 82.6% | NCI-H322M lung 96.9% | HOP-62 NSCLC 108% | NCI-H460 lung 101% | HOP-92 NSCLC 94.9% | NCI-H522 lung 67.5% | A549/ATCC NSCLC 78.8% | 786-0 renal 66.4% | COLO 205 colon 105%

COc1ccc2[nH]c(O)c(N=Nc3nc(-c4ccc(C#N)cc4)cs3)c2c1
inactive: NCI-H23 lung 55.9% | NCI-H226 lung 98.4% | NCI-H322M lung 83.9% | HOP-62 NSCLC 77.5% | NCI-H460 lung 29.2% | HOP-92 NSCLC 25.1% | NCI-H522 lung 65.4% | A549/ATCC NSCLC 51.8% | COLO 205 colon 86%
active: 786-0 renal -73.4%

O=C(Nc1nc2ccc([N+](=O)[O-])cc2s1)Nc1ccc(Cl)cc1Cl
inactive: NCI-H23 lung 18.2% | NCI-H226 lung 61.1% | NCI-H322M lung 72.2% | HOP-62 NSCLC 39.8% | NCI-H460 lung 27.6% | HOP-92 NSCLC 29.1% | NCI-H522 lung 20.3% | A549/ATCC NSCLC 55.8% | 786-0 renal 19.6% | COLO 205 colon 74.7%

Cc1cc(=O)oc2cc(OCC(O)CNN3C(=O)c4cccc5c(N6CCN(C)CC6)ccc(c45)C3=O)ccc12 (stereo not given)
inactive: NCI-H23 lung 98.4% | NCI-H226 lung 102% | NCI-H322M lung 101% | HOP-62 NSCLC 99.8% | NCI-H460 lung 99.4% | HOP-92 NSCLC 68.3% | NCI-H522 lung 98.2% | A549/ATCC NSCLC 99.8% | 786-0 renal 97.8% | COLO 205 colon 87.7%

CC1=C(C(=O)OCc2ccccc2)C(c2ccc(N(C)C)cc2)n2c(nc3ccccc32)N1 (stereo not given)
active: NCI-H522 lung 8.11%
inactive: NCI-H23 lung 90.8% | NCI-H226 lung 70.1% | NCI-H322M lung 101% | HOP-62 NSCLC 83.6% | NCI-H460 lung 99.8% | HOP-92 NSCLC 73.5% | A549/ATCC NSCLC 94.9% | 786-0 renal 90.6% | COLO 205 colon 110%

Cn1cc(-c2cc(N)n3nc(-c4c[nH]c5ccccc45)cc3n2)c2ccccc21
active: NCI-H23 lung -73.4% | NCI-H226 lung -38.6% | NCI-H322M lung -80% | HOP-62 NSCLC -85.4% | NCI-H460 lung -66.6% | HOP-92 NSCLC -59.5% | NCI-H522 lung -85.1% | A549/ATCC NSCLC -75.2% | 786-0 renal -81.6% | COLO 205 colon -88.6%

O=C1NC(=NC23CC4CC(CC(C4)C2)C3)N/C1=C\c1ccc2ncccc2c1
active: NCI-H23 lung -15.2% | NCI-H226 lung -38.5% | HOP-62 NSCLC -64.4% | NCI-H460 lung -68.8% | HOP-92 NSCLC -11.7% | NCI-H522 lung -37% | A549/ATCC NSCLC -46.3% | 786-0 renal -51%
inactive: NCI-H322M lung 22.6% | COLO 205 colon 19.5%

Cc1ccc(C2CC(c3ccc(NC(=S)Nc4ccccc4)cc3)=NN2c2ccc(S(N)(=O)=O)cc2)cc1 (stereo not given)
inactive: NCI-H23 lung 23.6% | NCI-H322M lung 45.6% | HOP-62 NSCLC 34.6% | NCI-H522 lung 15.8% | A549/ATCC NSCLC 15.1% | 786-0 renal 18.6%
active: NCI-H226 lung -7.72% | NCI-H460 lung -11.1% | HOP-92 NSCLC 7.59% | COLO 205 colon -3.89%

Fc1cccc(CNc2nc(SCCN3CCOCC3)nc3c2cnn3CC(Cl)c2ccc(Br)cc2)c1 (stereo not given)
inactive: NCI-H23 lung 46.2% | NCI-H226 lung 27.5% | NCI-H322M lung 81.7% | HOP-62 NSCLC 44.9% | HOP-92 NSCLC 20.3% | NCI-H522 lung 36.8% | A549/ATCC NSCLC 19.9% | 786-0 renal 20.9%
active: NCI-H460 lung 7.02% | COLO 205 colon -9.76%

COc1ccc(-c2cc(C(=O)N=Nc3c(O)[nH]c4ccc(Cl)cc34)c3ccccc3n2)cc1OC
inactive: NCI-H23 lung 92.2% | NCI-H226 lung 89.5% | NCI-H322M lung 102% | HOP-62 NSCLC 123% | NCI-H460 lung 111% | HOP-92 NSCLC 121% | NCI-H522 lung 106% | A549/ATCC NSCLC 111% | 786-0 renal 106% | COLO 205 colon 125%

Clc1ccc(-c2nc3c4c(-c5ccccc5)c(-c5ccccc5)n(Cc5ccccc5)c4ncn3n2)cc1
inactive: NCI-H322M lung 21% | HOP-62 NSCLC 19.8% | A549/ATCC NSCLC 14.1%
active: NCI-H23 lung 2.75% | NCI-H226 lung -3.39% | NCI-H460 lung 3.08% | HOP-92 NSCLC -23.1% | NCI-H522 lung -28.5% | 786-0 renal 5.51% | COLO 205 colon -59.2%

COc1ccc2nc(NC(=O)c3ccc(N(C)C)cc3)sc2c1
inactive: NCI-H23 lung 66.2% | NCI-H226 lung 56.9% | NCI-H322M lung 64.7% | HOP-62 NSCLC 92% | NCI-H460 lung 65.9% | HOP-92 NSCLC 112% | NCI-H522 lung 67.7% | A549/ATCC NSCLC 54.9% | 786-0 renal 85% | COLO 205 colon 89.5%

COc1cc(/C=C/C(=O)c2ccc(S(=O)(=O)NCCNc3nc(N(C)C)nc(N4CCOCC4)n3)cc2)cc(OC)c1OC
active: NCI-H23 lung 3.66% | HOP-62 NSCLC -19.1% | NCI-H460 lung -100% | NCI-H522 lung -100% | 786-0 renal -65.1%
inactive: NCI-H226 lung 11.5% | NCI-H322M lung 57.2% | HOP-92 NSCLC 50.1% | A549/ATCC NSCLC 26.5% | COLO 205 colon 28.3%

CCC1(OC(=O)c2ccccc2SSCCOC(=O)CCCCC2SCC3NC(=O)NC32)C(=O)OCc2c1cc1n(c2=O)Cc2cc3ccccc3nc2-1 (stereo not given)
inactive: NCI-H23 lung 15.4% | NCI-H226 lung 41.6% | NCI-H322M lung 83.6% | HOP-62 NSCLC 39.4% | NCI-H460 lung 13.3% | HOP-92 NSCLC 32.7% | NCI-H522 lung 42.3% | A549/ATCC NSCLC 47% | 786-0 renal 50.9% | COLO 205 colon 79.3%

COc1cc2cc(C(=O)N3C[C@@H](CCl)c4c3cc(OC(=O)N(C)CCSSCCN3CCOCC3)c3ccccc43)[nH]c2c(OC)c1OC
active: NCI-H23 lung -66.9% | NCI-H226 lung -17.2% | NCI-H322M lung 1.49% | HOP-62 NSCLC -49.4% | NCI-H460 lung 0.904% | HOP-92 NSCLC -16.1% | NCI-H522 lung -42.8% | A549/ATCC NSCLC -9.46% | 786-0 renal -65% | COLO 205 colon -80.4%

CS(=O)(=O)Nc1cccc(-n2cnc3cc(-c4ccc(O)cc4)ccc32)c1
inactive: NCI-H23 lung 35.3% | NCI-H226 lung 33% | NCI-H322M lung 53.1% | HOP-62 NSCLC 32.1% | NCI-H460 lung 20.3% | HOP-92 NSCLC 96.8% | NCI-H522 lung 25% | A549/ATCC NSCLC 53.7% | 786-0 renal 44.7% | COLO 205 colon 31.5%

COc1ccc2c(c1)C(Sc1ccc(Cl)cc1)c1c(nc(N)c(C#N)c1N)O2 (stereo not given)
inactive: NCI-H23 lung 74.6% | NCI-H226 lung 64.9% | NCI-H322M lung 86.4% | HOP-62 NSCLC 61.8% | NCI-H460 lung 63.2% | HOP-92 NSCLC 76.7% | NCI-H522 lung 54.5% | A549/ATCC NSCLC 53.7% | 786-0 renal 61.8% | COLO 205 colon 87.2%

COc1ccc(N=Nc2c(N)nn3c(-c4ccc([N+](=O)[O-])cc4)ccnc23)cc1
inactive: NCI-H23 lung 105% | NCI-H226 lung 95.2% | NCI-H322M lung 107% | HOP-62 NSCLC 95.3% | NCI-H460 lung 105% | HOP-92 NSCLC 94.5% | NCI-H522 lung 91.6% | A549/ATCC NSCLC 104% | 786-0 renal 93% | COLO 205 colon 119%
